Assay outcomes deposited in PubChem by National Center for Advancing Translational Sciences (NCATS).
An excerpt weighted towards active compounds, which were near 4.1% of everything screened.
AmpC inh detg = blocks E. coli AmpC beta-lactamase in detergent assay. Potency, µM (doses to about 114 µM), without a hit: at the highest dose activity change, negative = inhibition, actives largely listed as inhibitors. AmpC hydrolysis of nitrocefin, absorbance 480 nm, 0.01% Triton. P00811. actives 0.041% (n = 370,000);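 also: 0% = no-compound wells and -100% = no-enzyme wells; nearly all actives have a fitted effect of over 25% in size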
Target sequence (P00811 whole entry, looked up): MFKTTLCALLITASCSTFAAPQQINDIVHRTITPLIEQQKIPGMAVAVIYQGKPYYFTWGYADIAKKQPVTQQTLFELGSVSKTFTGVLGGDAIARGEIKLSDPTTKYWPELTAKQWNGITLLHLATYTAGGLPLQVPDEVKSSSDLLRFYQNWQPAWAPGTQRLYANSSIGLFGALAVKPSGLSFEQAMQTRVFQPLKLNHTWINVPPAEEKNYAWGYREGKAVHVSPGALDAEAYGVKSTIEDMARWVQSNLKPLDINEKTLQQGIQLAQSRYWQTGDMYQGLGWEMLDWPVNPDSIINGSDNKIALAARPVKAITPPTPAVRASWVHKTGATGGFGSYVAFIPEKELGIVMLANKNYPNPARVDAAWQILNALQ
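20 mM phosphate pH 7.0 + 0.01% (detergent screen) or 0.0001% Triton X-100; 5.3 nM AmpC reagent; cpd preinc 15 min RT; nitrocefin (800 uM stock) to start; A480 q20 s × 4 min; Activity was normalised to no-enzyme and no-compound control wells.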
AMA1-RON2 inh = inhibitors of Plasmodium falciparum AMA1-RON2 interaction. AlphaScreen AMA1-biotinylated RON2 peptide binding. Potency, µM (highest dose often 58.2 µM), for inactives: at the highest dose activity change, negative = inhibition, hits mostly inhibitors. actives 0.2% (n = 360,000). AID 720542;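 also: 0% = vehicle wells and -100% = peptide control; nearly all actives have a fitted effect of over 45% in size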
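AMA1 (3D7) with his tag at 25 nM final met compounds first, then biotinylated RON2 peptide at 25 nM; detection used donor plus acceptor beads, 10 µg/mL apiece, read by AlphaScreen after 30 min at room temperature.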
FMDV antiviral = antivirals against foot and mouth disease virus | FMDV antiviral cell-based qHTS | actives 1.2% (n = 410,000) | AID 1159524 | Potency, µM (highest dose often 57.9 µM), for inactives: at the top dose activity change, negative = inhibition, most hits filed as inhibitors; calls by dose curve; tested in HEK293T cells; also: read-out not given here; nearly all actives have a fitted effect of over 45% in size
Sm TGR inh = blocks Schistosoma mansoni thioredoxin glutathione reductase; Q962Y6; purified TGR, DTNB reduction, TNB absorbance 405 nm; Potency, µM (series often up to 114 µM), for inactives: at the top dose activity change, negative = inhibition, actives largely listed as inhibitors; actives 3% (n = 360,000); AID 485364; also: nearly all actives have a fitted effect of over 60% in size
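Kinetic colorimetric format: TGR-catalysed, NADPH-driven DTNB reduction monitored via TNB absorbance. Enzyme dispensed at 20 nM; compound exposure 15 min at room temperature before reaction start.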
AmpC no deterg = AmpC beta-lactamase inhibition without detergent | P00811 | AmpC nitrocefin hydrolysis, absorbance 480 nm, 0.0001% Triton | Potency, µM (doses to about 57.1 µM), for inactives: at the top dose activity change, negative = inhibition, usual class: inhibitors | actives 0.52% (n = 330,000) | AID 485341;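 also: plate controls were no compound for no effect and no enzyme for full effect; nearly all actives have a fitted effect of over 20% in size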
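20 mM phosphate pH 7.0 + 0.01% (detergent screen) or 0.0001% Triton X-100; 5.3 nM AmpC reagent; cpd preinc 15 min RT; nitrocefin (800 uM stock) to start; A480 q20 s × 4 min; Activity was normalised to no-enzyme and no-compound control wells.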
* hit, by the source's call; ? = inconclusive; . = no result given. Unless noted, calls follow the shape of the dose curve; as a rule, active = well fitted curve in the direction sought with a large enough effect; inconclusive = small, poorly fitted or top-dose-only effect, or another doubt; inactive = no such curve, though single readings can be large; an effect the other way counts as inactive or inconclusive. Unless noted, % is scaled to controls: 0 for no effect and ±100 for the full control effect; potency is read from the fitted curve at half-maximal effect.

SMILES	AmpC inh detg	AMA1-RON2 inh	FMDV antiviral	Sm TGR inh	AmpC no deterg
Oc1ccc(-c2cn3ccccc3n2)cc1O	-14%	22µM*	-17%	?	-10%
CCOc1cc(C2C(C(=O)N3CCCCC3)=C(C)NC3=C2C(=O)CCC3)cc(Br)c1O (centres undefined)	-1%	-7%	13%	25µM*	4%
CCOC(=O)CSc1nc2c(sc3ccccc32)c(=O)n1Cc1ccc(OC)cc1	-4%	.	-27%	-2%	.
CCS(=O)(=O)c1ncc(Cl)c(C(=O)Nc2ccc(C)cc2)n1	-9%	-8%	14µM*	6.3µM*	-6%
CCc1ccc(S(=O)(=O)/N=C2\C=C(Nc3ccc(C(=O)O)cc3)C(=O)c3ccccc32)cc1	-13%	?	?	-9%	-33%
CCOc1ccc(NC(=O)c2c(NCc3ccc(C)o3)sc3c2CCC(C)C3)cc1 (centres undefined)	-1%	.	19%	25µM*	.
Cc1ccc2c(CN3CCCCC3CCO)cc(=O)oc2c1 (centres undefined)	1%	-2%	1%	25µM*	-15%
CC1CCN(S(=O)(=O)c2ccc3nc(NCc4ccccc4)ccc3c2)CC1	4%	.	11%	-4%	.
O=C(NCc1ccco1)c1ccc(C(F)(F)F)cc1	4%	-11%	1%	2%	-7%
CCn1ccc2cc(S(=O)(=O)N3CCCN(C(=O)Nc4ccc(C)cc4)CC3)ccc21	15%	.	-7%	-1%	.
COc1ccc(C)cc1NC1=C(Cl)C(=O)N(C2CCCCC2)C1=O	-1%	-22%	-24%	45µM*	-38%
CCOC(=O)c1cnc(-c2ccccc2)nc1Oc1ccc(Cl)c(Cl)c1	-5%	1%	-21%	27%	-13%
CN(C)S(=O)(=O)c1cc(NC(=O)CSc2ncc(C(F)(F)F)cc2Cl)ccc1Cl	-9%	0%	28µM*	-1%	-26%
CC(C)OCCCNc1ncnc2c1[nH]c1ccccc12	2%	0%	18µM*	2%	-28%
Cc1nc(Sc2nnnn2-c2ccccc2)c(C#N)c(C)c1C	?	-6%	-9%	1%	-11%
O=c1cc(CO)oc(C(Nc2ccccn2)c2ccc(F)cc2)c1O (centres undefined)	-8%	-13%	-3%	2.5µM*	-20%
C#CCOCCOCCOCCNc1nc(N2CCN(C(=O)CCCCCCCCCCNC(=O)[C@H](CO)n3cc(CCCSC)nn3)CC2)nc(N2CCN(C(=O)CCCCCCCCCCNC(=O)[C@@H]([C@H](C)O)n3cc(C)nn3)CC2)n1	-3%	.	.	45µM*	247%
CSc1ccccc1OCc1cc(C(=O)N2CCSCC2)no1	-4%	-4%	0%	0%	-11%
COc1ccccc1NC1=C(NC(C)=O)C(=O)c2ccccc2C1=O	3%	16%	6%	4µM*	-9%
CCN(CCCNC(=O)c1cc2c(=O)[nH]c3ccc(C)cc3c2s1)Cc1ccccc1	7%	.	?	?	.
CC(=O)n1cc([C@@H]2C=C(C(=O)NCc3ccccc3)O[C@H](OCc3ccc(CO)cc3)C2)c2ccccc21	13%	-3%	-24%	50µM*	7%
CSC1=NC=C(C#N)C2=NC(c3c(Cl)cccc3Cl)NN12 (centres undefined)	.	6%	40µM*	.	.
CN(Cc1ccco1)C(=O)c1ccc(OC2CCN(Cc3ccccn3)CC2)cc1	0%	49%	-16%	?	24%
Cc1sc2ncnc(N3CCC(C(=O)N(C)CC(=O)Nc4ccc(Cl)c(C(F)(F)F)c4)CC3)c2c1C	1%	4%	?	2%	172%
Cc1cc(=O)oc2cc(O)c(O)cc12	.	.	34%	.	.
CCCC(=O)Nc1ccc(-c2csc(N/N=C\c3ccncc3)n2)cc1	-8%	68%	-11%	18µM*	13%
Fc1cccc(CNc2ncnc3ccc(-c4cccc(Cl)c4)cc23)c1	?	.	.	4%	-25%
